Assay results taken from the antibiotic and cytotoxicity screens of Wong et al. (2023).
Among all 39,000 compounds or so, about 1,500 (3.8%) were called active. Shown is part of a subset that was picked to be rich in actives.

system: HSkMC (human skeletal muscle cells); assay: cytotoxicity call (relative viability < 0.9); settings: 10 µM

SMILES	cytotoxicity call
C[C@H](CO)N1C[C@H](C)[C@@H](CN(C)C(=O)Nc2ccc3c(c2)OCO3)Oc2ccc(NS(C)(=O)=O)cc2CC1=O	inactive
C[C@H]1CN([C@@H](C)CO)C(=O)c2cc(NS(=O)(=O)c3cn(C)cn3)ccc2O[C@H]1CN(C)S(C)(=O)=O	inactive
C[C@@H]1CCCCO[C@@H](CN(C)S(=O)(=O)c2ccccc2)[C@H](C)CN([C@H](C)CO)C(=O)c2cc(NS(=O)(=O)c3ccc(Cl)cc3)ccc2O1	inactive
C[C@H](CO)N1C[C@H](C)[C@@H](CN(C)S(=O)(=O)c2cn(C)cn2)Oc2cc(C3=CCCC3)ccc2S1(=O)=O	inactive
C[C@@H]1CN([C@@H](C)CO)C(=O)Cc2cc(NC(=O)Nc3ccc(C(F)(F)F)cc3)ccc2O[C@@H]1CN(C)CC1CCCCC1	inactive
C[C@@H]1CN([C@@H](C)CO)C(=O)c2cc(C#Cc3ccncc3)cnc2O[C@H]1CN(C)C(=O)c1ccccc1F	inactive
Cc1noc(C)c1S(=O)(=O)N(C)C[C@@H]1Oc2c(NC(=O)c3cnccn3)cccc2C(=O)N([C@H](C)CO)C[C@@H]1C	inactive
Cc1ncc(NC(=O)c2cccc(C(F)(F)F)c2)cc1-c1cnc(OC2CCOCC2)c(N2CCOCC2)c1	inactive
Cc1ccc(S(=O)(=O)Nc2ccc3c(c2)C(=O)N([C@H](C)CO)C[C@@H](C)[C@H](CN(C)C(=O)Nc2cccc4ccccc24)OCCCC[C@H](C)O3)cc1	inactive
Cc1noc(C)c1S(=O)(=O)N(C)C[C@@H]1OCCCC[C@H](C)Oc2ccc(NS(C)(=O)=O)cc2C(=O)N([C@H](C)CO)C[C@@H]1C	inactive
CC(C)NC(=O)Nc1ccc2c(c1)CC(=O)N([C@H](C)CO)C[C@@H](C)[C@@H](CN(C)Cc1ccc(Oc3ccccc3)cc1)O2	active
COc1ccc([Si](C)(C)[C@H]2[C@H](CCO)O[C@@]3(C(=O)N(Cc4ccc(N5C(=O)c6cccc7cccc5c67)cc4)c4ccccc43)[C@@H]2C)cc1	inactive
O=C(C[C@H]1CC[C@H]2[C@@H](COC[C@H](O)CN2C(=O)c2ccccc2)O1)N1CCOCC1	inactive
C[C@H](CO)N1C[C@H](C)[C@H](CN(C)Cc2ccncc2)OCCCC[C@H](C)Oc2ccc(NC(=O)Cc3ccccc3)cc2C1=O	inactive
Cc1ccc(S(=O)(=O)N[C@H]2C=C[C@H](CC(=O)NCCN3CCCCC3)O[C@@H]2CO)cc1	inactive
C[C@H](CO)N1C[C@H](C)[C@@H](CN(C)C(=O)Nc2ccc3c(c2)OCCO3)OCc2cnnn2CCCC1=O	inactive
C[C@H](CO)N1C[C@H](C)[C@H](CN(C)Cc2ccc(-c3ccccc3)cc2)Oc2ccc(NC(=O)c3ccncc3)cc2CC1=O	inactive
C[C@@H]1CCCCO[C@H](CN(C)C(=O)Nc2ccc(C(F)(F)F)cc2)[C@@H](C)CN([C@@H](C)CO)C(=O)c2cc(NC(=O)Nc3ccc(C(F)(F)F)cc3)ccc2O1	inactive
Cc1noc(C)c1NC(=O)Nc1ccc2c(c1)C(=O)N([C@H](C)CO)C[C@@H](C)[C@H](CN(C)C(=O)Nc1c(C)noc1C)OCCCC[C@@H](C)O2	inactive

SMILES	cytotoxicity call
C[C@@H]1CN([C@H](C)CO)C(=O)c2cccc(NC(=O)Nc3ccc(C(F)(F)F)cc3)c2O[C@@H]1CN(C)Cc1ccc(-c2ccccc2)cc1	active
COc1ccc(NC(=O)N(C)C[C@@H]2Oc3c(NC(=O)Nc4ccc(C(F)(F)F)cc4)cccc3C(=O)N([C@H](C)CO)C[C@@H]2C)cc1	inactive
OC[C@H]1O[C@@H](Nc2ccccn2)[C@@H](O)[C@@H](O)[C@@H]1O	inactive
C[C@@H]1CN([C@@H](C)CO)C(=O)Cc2cc(NS(=O)(=O)c3ccccc3)ccc2O[C@@H]1CN(C)CC1CC1	inactive
COC(=O)CCc1ccc(OC)cc1O	inactive
C[C@@H]1CN([C@H](C)CO)C(=O)Cc2cc(NC(=O)Nc3ccc(C(F)(F)F)cc3)ccc2O[C@H]1CN(C)S(C)(=O)=O	inactive
CCCCNc1ccccc1	inactive
C[C@@H]1CCCCO[C@H](CN(C)Cc2ccc(C(=O)O)cc2)[C@H](C)CN([C@@H](C)CO)C(=O)c2cc(NC(=O)Cc3ccccc3)ccc2O1	inactive
COc1ccc(S(=O)(=O)Nc2cccc3c2O[C@H](CN(C)Cc2ccncc2)[C@@H](C)CN([C@H](C)CO)C3=O)cc1	inactive
C[C@H]1CN([C@@H](C)CO)S(=O)(=O)c2ccc(C#Cc3ccncc3)cc2O[C@H]1CN(C)C(=O)C1CCOCC1	inactive
CO[C@@H]1CN(C)C(=O)c2cc(NC(=O)C3CCOCC3)ccc2OC[C@@H](C)N(Cc2cccnc2)C[C@@H]1C	inactive
C[C@@H]1CCCCO[C@H](CN(C)C(=O)c2ccncc2)[C@H](C)CN([C@H](C)CO)C(=O)c2cc(NS(=O)(=O)c3cn(C)cn3)ccc2O1	inactive
C[C@H](CO)N1C[C@H](C)[C@@H](CN(C)Cc2ccc(Oc3ccccc3)cc2)Oc2ccc(NC(=O)Nc3ccc4c(c3)OCO4)cc2CC1=O	active
Cn1cc(-c2ccno2)c(C(=O)O)n1	inactive
C[C@H]1CN([C@@H](C)CO)C(=O)c2cccc(NC(=O)Nc3ccccc3)c2O[C@H]1CN(C)S(C)(=O)=O	inactive
Cc1ccc2sc(N(CCCN(C)C)C(=O)c3ccc(S(=O)(=O)N(C)Cc4ccccc4)cc3)nc2c1C	active
C[C@H]1CN([C@@H](C)CO)C(=O)c2c(c3ccccc3n2C)-c2ccccc2CO[C@@H]1CN(C)C(=O)Nc1cccc(Cl)c1Cl	active
C[C@H](CO)N1C[C@H](C)[C@H](CN(C)C(=O)Nc2cccc3ccccc23)Oc2ccc(NC(=O)Nc3ccc(F)cc3)cc2C1=O	inactive
CN1C(=O)c2cc(NC(=O)c3ccc(C(F)(F)F)cc3)ccc2OC[C@@H]2O[C@H](CC(=O)NC3Cc4ccccc4C3)CC[C@@H]21	inactive
